The values that follow come from PubChem BioAssay.

Test [1] can be described thus: small molecules captured by biotinylated probe aFSTL3 – biochemical, small-molecule microarray, fluorescence 635/667, stem cell growth factor project, primary screen (AID 1064).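 Further: measures binding of the biotinylated anti-FSTL3 antibody to printed compounds.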 The note with it: higher = more signal.
Test [2] can be described thus: binders from COS7 lysate, DM2A8 probe, primary screen, torsin A project, cell lysate, small-molecule microarray, fluorescence 635/667 (AID 1065). Conditions: higher = more signal, COS7 lysate expressing mutant human TOR1A.
Test [3] can be described thus: small molecules captured by biotinylated probe aFGF2 – biochemical, small-molecule microarray, fluorescence 635/667, stem cell growth factor project, primary screen (AID 1067).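 Further: measures binding of biotinylated aFGF2 protein to printed compounds on slides; z-score merges feature fluorescence and signal-to-noise across triplicate slides.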 The note with it: higher = more signal.
Test [4] can be described thus: small molecules captured by biotinylated probe aFGF10 – biochemical, small-molecule microarray, fluorescence 635/667, stem cell growth factor project, primary screen (AID 1071).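 Further: score merges 667 nm spot intensity and signal to noise from triplicate slides.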 Conditions: higher = more signal.
Test [5] deals with Neurogenic locus notch homolog protein 2 (Homo sapiens) (UniProt Q04721). Put plainly: small molecules binding Notch2 protein – biochemical, small-molecule microarray, 635 nm fluorescence, stem cell growth factors, primary screen (AID 1073). Conditions: higher = more signal.
Test [6] deals with Pro-neuregulin-1, membrane-bound isoform (Homo sapiens) (UniProt Q02297). As to the kind of experiment: small molecules binding neuregulin-1 protein – biochemical, small-molecule microarray, fluorescence 635/667, psychiatric disease protein project, primary screen (AID 1075).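 Further: score combines 667 nm spot fluorescence with signal to noise.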 The note with it: NRG1 binding, 635 nm fluorescence, higher = more signal.
Test [7] has as its system Neuregulin-1 EGF-like domain. Put plainly: small molecules binding NRG1 EGF domain – biochemical, small-molecule microarray, 635 nm fluorescence, primary screen (AID 1081).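 Further: binding of the protein to compounds printed on small-molecule microarray slides.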 Conditions: higher = more signal.
A short description of test [8]: FRG1 expression reporter modulators in myotubes – cell-based, C2C12 myotubes, firefly/Renilla luciferase, luminescence, FRG1 inhibition for FSHD, primary screen (AID 1084). Conditions: FRG1 promoter luciferase, higher = more signal, called active from +8 up or from −8 down.
Test [9] is described as follows: small molecules captured by biotinylated probe aFST – biochemical, small-molecule microarray, fluorescence 635/667, stem cell growth factor project, primary screen (AID 1086).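 Further: score merges 667 nm fluorescence with signal-to-noise of each printed compound spot.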 The note with it: higher = more signal.
Test [10] in a line: binders of probe aHhip on microarray, primary screen, stem cell growth factor project, biochemical, small-molecule microarray, fluorescence 635/667 (AID 1087).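 Further: score merges spot fluorescence at 667nm with spot signal to noise ratio.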 The note with it: higher = more signal.
In test [11] the test system is PRMT1 (protein arginine N-methyltransferase 1). Put plainly: small molecules binding arginine methyltransferase PRMT1 – biochemical, small-molecule microarray, 635 nm fluorescence, primary screen (AID 1088).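 Further: binding of Prmt1 protein to compounds spotted on small-molecule microarray slides.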 The note with it: higher = more signal.
Test [12] in a line: growth effects on S. cerevisiae YJM789 – YJM789 clinical isolate, OD600, 24 h, basal, primary screen (AID 1089).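 Further: growth of clinical yeast isolate S. cerevisiae YJM 789 seeded 1000 cells per well; test concentration not given here.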 Conditions: higher = more signal, called active from +8 up or from −8 down.
The nature of test [13]: S. pombe growth modifiers, basal conditions – strain 972, OD600, 24 h, no modulator, primary screen (AID 1090).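 Further: basal condition with compound alone and no growth modifier present; test concentration not given here.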 The note with it: S. pombe 972 growth, higher = more signal, called active from +8 up or from −8 down.
Test [14] in a line: budding yeast growth modifiers under rapamycin – strain BY4716, OD600, 96 h, primary screen (AID 1091). Further: test concentration not given here. Conditions: S. cerevisiae BY4716 + rapamycin, higher = more signal, called active from +8 up or from −8 down.
Test [15] deals with Torsin-1A-interacting protein 2 (Homo sapiens) (UniProt Q8NFQ8). As to the kind of experiment: small molecules binding lysate-expressed LULL1 – cell lysate, human LULL1 lysate, 635/667 nm fluorescence, primary screen (AID 1092).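 Further: probe is lysate of COS7 cells overexpressing human LULL1; score merges per-feature 667 nm fluorescence with signal-to-noise.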 Conditions: small-molecule microarray, hLULL1 lysate binding, 635 nm fluorescence; higher = more signal.
A short description of test [16]: optical density change of DRC41 E. coli – strain DRC41, OD650, 24 h, E. coli filamentation project, primary screen (AID 1093).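 Further: MC1000 strain lacking acrAB efflux and sulA so SOS filamentation is blocked; test concentration not given here.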 The note with it: E. coli DRC41 growth, higher = more signal, called active from +8 up or from −8 down.
Test [17] in a line: probe aLefty2 binding to arrayed compounds – biochemical, biotinylated probe, 635/667 nm fluorescence, primary screen (AID 1094).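 Further: score merges spot fluorescence near 667 nm with spot signal-to-noise ratio.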 Conditions: small-molecule microarray, higher = more signal.
Test [18] concerns Noggin (protein binding on small-molecule microarray). Put plainly: small molecules binding Noggin protein – biochemical, 635/667 nm fluorescence, primary screen (AID 1095).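 Further: score merges 667 nm feature fluorescence with signal to noise over triplicate slides.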 The note with it: 635 nm fluorescence, higher = more signal.
The target in test [19] is Neurogenic locus notch homolog protein 3 (Homo sapiens) (UniProt Q9UM47). Put plainly: small molecules binding NOTCH3 protein – biochemical, 635/667 nm fluorescence, primary screen (AID 1096). The note with it: small-molecule microarray, 635 nm fluorescence, higher = more signal.
Test [20] is described as follows: probe aEGFR binding to arrayed compounds – biochemical, biotinylated probe, 635/667 nm fluorescence, primary screen (AID 1097).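 Further: probe is a biotinylated anti-EGFR antibody binding compounds printed on slides; score combines fluorescence near 667 nm and signal to noise of each spot.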 The note with it: small-molecule microarray, higher = more signal.

Activity calls are given as the source filed them.

Sequence of Neurogenic locus notch homolog protein 2 (Homo sapiens) (Q04721 whole entry, looked up, canonical isoform): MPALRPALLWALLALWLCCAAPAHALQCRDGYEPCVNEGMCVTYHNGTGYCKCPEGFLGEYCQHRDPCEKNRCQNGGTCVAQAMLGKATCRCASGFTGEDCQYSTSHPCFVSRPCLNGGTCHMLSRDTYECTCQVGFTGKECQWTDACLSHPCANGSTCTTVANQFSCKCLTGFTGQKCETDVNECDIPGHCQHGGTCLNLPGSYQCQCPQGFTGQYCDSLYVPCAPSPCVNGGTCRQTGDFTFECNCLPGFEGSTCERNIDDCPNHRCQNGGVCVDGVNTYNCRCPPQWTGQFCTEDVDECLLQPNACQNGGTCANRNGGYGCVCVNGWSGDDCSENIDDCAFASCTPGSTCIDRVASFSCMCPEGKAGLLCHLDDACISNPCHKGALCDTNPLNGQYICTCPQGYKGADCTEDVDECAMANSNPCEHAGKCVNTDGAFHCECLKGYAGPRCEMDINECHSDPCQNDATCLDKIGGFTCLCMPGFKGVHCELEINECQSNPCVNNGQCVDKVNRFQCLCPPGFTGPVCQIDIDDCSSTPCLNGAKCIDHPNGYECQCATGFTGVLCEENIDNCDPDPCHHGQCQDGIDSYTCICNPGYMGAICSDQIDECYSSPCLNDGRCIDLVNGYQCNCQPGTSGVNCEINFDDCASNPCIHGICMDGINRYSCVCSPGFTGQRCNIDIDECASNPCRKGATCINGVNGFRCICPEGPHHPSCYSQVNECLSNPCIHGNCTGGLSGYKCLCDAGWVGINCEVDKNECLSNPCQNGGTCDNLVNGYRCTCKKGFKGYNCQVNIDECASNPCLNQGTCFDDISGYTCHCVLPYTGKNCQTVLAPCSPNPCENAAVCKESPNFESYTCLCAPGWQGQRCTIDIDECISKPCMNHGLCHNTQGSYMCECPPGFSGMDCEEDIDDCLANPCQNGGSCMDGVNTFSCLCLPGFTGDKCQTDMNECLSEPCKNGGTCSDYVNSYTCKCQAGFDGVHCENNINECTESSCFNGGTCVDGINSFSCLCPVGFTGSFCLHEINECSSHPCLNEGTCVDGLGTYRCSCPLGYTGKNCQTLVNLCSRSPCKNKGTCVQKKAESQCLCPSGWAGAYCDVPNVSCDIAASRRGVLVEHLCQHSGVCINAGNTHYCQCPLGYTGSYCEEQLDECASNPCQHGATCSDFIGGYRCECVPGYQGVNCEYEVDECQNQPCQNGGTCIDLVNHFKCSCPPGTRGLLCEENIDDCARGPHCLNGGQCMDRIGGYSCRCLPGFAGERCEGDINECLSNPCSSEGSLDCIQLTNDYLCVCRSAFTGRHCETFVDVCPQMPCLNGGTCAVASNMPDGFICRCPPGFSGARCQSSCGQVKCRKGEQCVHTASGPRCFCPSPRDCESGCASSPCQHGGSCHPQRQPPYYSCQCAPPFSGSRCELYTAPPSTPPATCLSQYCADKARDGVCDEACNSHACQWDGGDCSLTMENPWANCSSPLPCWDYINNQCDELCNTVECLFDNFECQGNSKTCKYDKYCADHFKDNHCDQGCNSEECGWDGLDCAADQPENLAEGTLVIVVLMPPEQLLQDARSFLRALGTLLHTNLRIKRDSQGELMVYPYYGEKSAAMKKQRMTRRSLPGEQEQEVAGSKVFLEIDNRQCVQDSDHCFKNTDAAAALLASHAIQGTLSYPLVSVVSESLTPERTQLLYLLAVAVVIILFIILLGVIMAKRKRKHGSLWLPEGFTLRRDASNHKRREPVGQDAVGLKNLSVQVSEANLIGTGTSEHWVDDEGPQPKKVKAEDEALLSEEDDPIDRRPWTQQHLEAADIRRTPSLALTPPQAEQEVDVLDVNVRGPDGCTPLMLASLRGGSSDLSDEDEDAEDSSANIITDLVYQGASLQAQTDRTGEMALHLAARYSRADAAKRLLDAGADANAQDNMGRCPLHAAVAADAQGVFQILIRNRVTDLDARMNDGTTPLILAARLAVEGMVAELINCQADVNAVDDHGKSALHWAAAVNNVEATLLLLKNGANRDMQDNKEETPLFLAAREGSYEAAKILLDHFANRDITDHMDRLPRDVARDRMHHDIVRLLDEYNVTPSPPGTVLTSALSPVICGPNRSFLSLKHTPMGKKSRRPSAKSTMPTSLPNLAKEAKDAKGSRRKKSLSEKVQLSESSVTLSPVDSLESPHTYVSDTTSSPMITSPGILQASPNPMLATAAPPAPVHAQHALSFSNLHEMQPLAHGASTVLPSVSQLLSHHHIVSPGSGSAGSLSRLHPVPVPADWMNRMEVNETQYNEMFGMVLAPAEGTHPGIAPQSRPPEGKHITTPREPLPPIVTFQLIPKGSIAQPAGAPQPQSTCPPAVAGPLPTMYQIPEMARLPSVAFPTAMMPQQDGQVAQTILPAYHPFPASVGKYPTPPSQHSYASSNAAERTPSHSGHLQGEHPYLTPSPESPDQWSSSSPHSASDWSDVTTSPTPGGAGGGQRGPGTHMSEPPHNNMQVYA
Sequence of Neurogenic locus notch homolog protein 3 (Homo sapiens) (Q9UM47 whole entry, looked up): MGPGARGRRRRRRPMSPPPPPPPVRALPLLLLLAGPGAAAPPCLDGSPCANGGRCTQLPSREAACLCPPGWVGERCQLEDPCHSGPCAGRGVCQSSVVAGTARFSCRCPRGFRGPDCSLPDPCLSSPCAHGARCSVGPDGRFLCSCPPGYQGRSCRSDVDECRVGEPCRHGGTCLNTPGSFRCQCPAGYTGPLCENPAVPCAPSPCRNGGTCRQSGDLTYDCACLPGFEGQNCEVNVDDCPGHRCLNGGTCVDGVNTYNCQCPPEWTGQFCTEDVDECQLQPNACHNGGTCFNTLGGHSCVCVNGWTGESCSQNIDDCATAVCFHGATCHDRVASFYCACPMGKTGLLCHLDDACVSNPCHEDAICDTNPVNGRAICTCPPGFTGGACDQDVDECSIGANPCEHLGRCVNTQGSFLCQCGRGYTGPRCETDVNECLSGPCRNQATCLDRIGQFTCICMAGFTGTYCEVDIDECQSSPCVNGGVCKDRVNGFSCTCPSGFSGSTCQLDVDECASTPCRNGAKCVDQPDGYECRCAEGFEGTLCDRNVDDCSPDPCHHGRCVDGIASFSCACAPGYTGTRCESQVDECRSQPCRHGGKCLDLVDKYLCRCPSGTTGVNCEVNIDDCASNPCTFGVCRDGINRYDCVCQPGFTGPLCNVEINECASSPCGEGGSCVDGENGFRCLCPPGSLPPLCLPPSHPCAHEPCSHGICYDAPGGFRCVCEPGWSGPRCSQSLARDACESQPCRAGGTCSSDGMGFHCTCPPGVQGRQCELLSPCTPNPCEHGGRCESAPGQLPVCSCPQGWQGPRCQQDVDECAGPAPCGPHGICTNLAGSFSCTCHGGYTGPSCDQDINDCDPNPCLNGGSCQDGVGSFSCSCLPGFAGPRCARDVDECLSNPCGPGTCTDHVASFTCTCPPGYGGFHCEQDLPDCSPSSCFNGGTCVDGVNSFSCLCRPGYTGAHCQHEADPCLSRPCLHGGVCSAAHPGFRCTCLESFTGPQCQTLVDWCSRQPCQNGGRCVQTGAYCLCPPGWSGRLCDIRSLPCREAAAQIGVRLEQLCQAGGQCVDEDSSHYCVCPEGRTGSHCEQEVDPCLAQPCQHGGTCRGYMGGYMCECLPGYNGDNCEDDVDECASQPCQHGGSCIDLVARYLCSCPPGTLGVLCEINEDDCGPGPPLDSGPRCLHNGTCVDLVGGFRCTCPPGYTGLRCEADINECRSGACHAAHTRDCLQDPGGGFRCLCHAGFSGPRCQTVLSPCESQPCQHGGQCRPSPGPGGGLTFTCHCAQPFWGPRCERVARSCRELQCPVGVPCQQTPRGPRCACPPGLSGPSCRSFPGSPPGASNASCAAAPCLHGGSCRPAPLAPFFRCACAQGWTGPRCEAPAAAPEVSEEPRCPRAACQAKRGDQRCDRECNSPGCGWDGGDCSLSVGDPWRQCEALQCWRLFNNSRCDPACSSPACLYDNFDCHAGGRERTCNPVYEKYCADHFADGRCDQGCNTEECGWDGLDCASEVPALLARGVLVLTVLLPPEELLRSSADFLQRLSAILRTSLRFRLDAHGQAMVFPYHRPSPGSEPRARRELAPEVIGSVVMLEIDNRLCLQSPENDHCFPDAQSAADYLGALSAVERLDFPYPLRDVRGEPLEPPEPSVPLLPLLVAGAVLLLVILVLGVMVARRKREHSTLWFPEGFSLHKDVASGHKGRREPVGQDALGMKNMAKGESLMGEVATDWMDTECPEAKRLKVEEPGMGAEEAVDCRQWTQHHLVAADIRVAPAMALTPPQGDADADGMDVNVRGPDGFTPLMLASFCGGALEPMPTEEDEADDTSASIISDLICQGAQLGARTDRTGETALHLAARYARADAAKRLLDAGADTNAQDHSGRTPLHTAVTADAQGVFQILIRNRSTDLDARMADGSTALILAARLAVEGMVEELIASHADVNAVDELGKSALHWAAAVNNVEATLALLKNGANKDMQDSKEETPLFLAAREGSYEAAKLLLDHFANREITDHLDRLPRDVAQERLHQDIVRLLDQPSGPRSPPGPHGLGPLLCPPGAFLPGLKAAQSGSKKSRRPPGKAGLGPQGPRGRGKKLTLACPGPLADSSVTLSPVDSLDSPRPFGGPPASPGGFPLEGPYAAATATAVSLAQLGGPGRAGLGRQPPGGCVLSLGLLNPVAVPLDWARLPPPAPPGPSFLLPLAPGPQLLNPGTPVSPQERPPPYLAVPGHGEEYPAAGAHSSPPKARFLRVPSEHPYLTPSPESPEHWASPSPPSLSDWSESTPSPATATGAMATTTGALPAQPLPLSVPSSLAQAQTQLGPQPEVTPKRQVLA

For `COCCCNC(=O)[C@@]1(CCS(=O)(=O)c2ccccc2)N=C(c2ccc(OCCCO)cc2)O[C@H]1c1ccccc1CN=[N+]=[N-]`, the composite z-score worked out at 1.06 in test [1]; 0.865 in [2]; 0.331 in test [3]; 1.12 in [4]; 1.25 in test [5]; 1.01 in test [6]. Also, the composite z-score is 1.22 in [7]; 1.25 in [9]; 0.0515 in test [10]; 1.54 in test [11]; 2.65 in [15]; 0.568 in [17]. Besides, the figures for the composite z-score in test [18], in test [19] and in [20] were 1.9, 1.07 and 0.242, respectively. Moreover, the z-score in [8] was -0.891 (inactive); in [12], -1.61 (inactive); in [13], -1.21 (inactive); in [14] it was 0.468 (inactive); in [16], 2.4 (inactive).

Take `CN1C=C(C(=O)OCCS(C)(=O)=O)C(C(=O)OCCS(C)(=O)=O)=CC(CCCO)=CC1c1cccs1` (stereo not given): the composite z-score in test [1] was -0.329; in [2], 0.58; in test [3] it was -0.197; in [4] it was 0.239; in test [5] it was 0.907; in test [6], -0.362. For the same compound, the composite z-score in test [7] turned out to be 0.269; in test [9] it was 0.137; in [10] it was 0.0664; in test [11] it was 1.13; in test [15] it was 0.454; in test [17], 0.022. In addition, the composite z-score in [18] was 0.774; in test [19], 0.774; in [20] it was -0.0659. In addition, the z-score in [8] was -0.234 (inactive); in test [12], -0.444 (inactive); in [13], -1.22 (inactive); in test [14], -2.42 (inactive); in test [16], 0.261 (inactive).

With `COC(=O)C1=CC(CCCO)=CC(C2CC2)N(Cc2cc3c(cc2Br)OCO3)C=C1C(=O)OC` (stereo not given), the composite z-score in test [1] is 1.74; in test [2] it was 2.08; in [3] it was -0.0656; in test [4] it was -0.435; in test [5], 0.728; in test [6] it was 2.22. In addition, the composite z-score in test [7] is 1.3; in test [9], 0.796; in [10], -0.0645; in test [11], 1.54; in test [15] it was 3; in [17], 0.392. In addition, the composite z-score was -0.705 in [18], 0.647 in test [19] and 0.0821 in test [20]. Moreover, the z-score in test [8] is -0.0234 (inactive); in [12], -1.04 (inactive); in [13], -2.22 (inactive); in test [14], -1.23 (inactive); in test [16], -0.741 (inactive).

Regarding `C/C=C/[C@@H](CCn1cc(CCO[Si](C(C)C)(C(C)C)C(C)C)nn1)[Si](C)(C)c1ccc(OC)cc1`, the composite z-score in test [1] is 0.502; in test [2] it was -0.416; in test [3], -0.271; in test [4] it was -2.29; in [5], -2.88; in [6], -0.774. Moreover, the composite z-score in [7] was -0.48; in test [9], -0.986; in test [10], -0.413; in test [11] it was -0.551; in [15], -0.356; in [17] it was -0.275. For the same compound, the composite z-score was -1.15 in test [18], -3.03 in [19] and -0.406 in [20]. Besides, the z-score in [8] is -1.33 (inactive); in [12] it was -3.08 (inactive); in [13] it was -2.88 (inactive); in test [14], -1.94 (inactive); in [16], -0.715 (inactive).

For the compound `C=C[C@H](OC)[C@@H](OC(=O)Nc1ccc(OC)cc1)c1ccc(OC)c(O)c1`, the composite z-score in test [1] was 1.46; in test [2] it was -0.68; in [3] it was -0.209; in [4], -1.29; in test [5] it was -2.83; in test [6], 0.272. Moreover, the composite z-score in test [7] was 0.843; in [9] it was -1.11; in [10], -0.487; in test [11] it was -1.07; in [15], -0.0649; in test [17], -0.21. The composite z-score in test [18] is -1.8; in test [19], -0.805; in [20], -0.373. Also, the z-score in test [8] was 1.51 (inactive); in test [12], 0.698 (inactive); in test [13] it was -0.133 (inactive); in test [14], 0.551 (inactive); in [16], 2.09 (inactive).
